System: SRPK3
Details: concentration: 1 μM, replicates: in singlicate; n = 1
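Note: KINOMEscan kinase panel screen.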

Row | Structure (SMILES) | %Inh [%]
1 | Cc1ccccc1-c1cc(-c2c[nH]nc2-c2ccccn2)ccn1 [GW680061] | 4
2 | Cl.Cl.Cl.N#Cc1ccc(CCNc2nccc(-c3cccc(CN4CCNCC4)c3)n2)cc1 [GSK2137462] | 0
3 | COc1cc2ncnc(Nc3cccc(Br)c3)c2cc1OC.Cl [GI230329] | 0
4 | CCc1ccc(-c2ccc3c(c2)-c2n[nH]cc2S(=O)(=O)N3C)cc1 | 0
5 | CNc1nc(-c2ccc3c(N)n[nH]c3c2)cc(N2C[C@@H](C(=O)NC3CCCCC3)OC[C@H]2C)n1 [GSK2375584] | 0
6 | NS(=O)(=O)c1cccc(N/C=C2\C(=O)Nc3ccc(S(=O)(=O)Cc4c(Cl)cccc4Cl)cc32)c1 [GSK398099] | 0
7 | COc1ccc(CSc2nnc(-c3ccc4ncsc4c3)o2)cc1C(F)(F)F | 0
8 | O=C(Nc1n[nH]c2nc(-c3ccco3)c(Br)cc12)C1CCN(Cc2ccccc2)C1.O=C(O)[C@H](O)[C@@H](O)C(=O)O (stereo not drawn) [SB-742034] | 0
9 | CS(=O)(=O)CCNCc1nc(-c2ccc3ncnc(Nc4ccc5c(cnn5Cc5ccccc5)c4)c3c2)cs1.Cl.Cl [GW569716] | 9
10 | Cc1ccc(NC(=O)Nc2ccc(Cl)cc2)cc1-c1ccc(C(=O)Nc2ccncc2)cc1 [GSK1398472] | 46
11 | CC[C@@H]1CO[C@H](C(=O)Nc2ccccc2)CN1c1cc(-c2ccc3c(N)n[nH]c3c2)nc(NC)n1 [GSK2376236] | 0
12 | COC(=O)c1cccc(NC(=O)NC2CCN(c3ccnc(Nc4ccc(F)cc4)n3)C2)c1 (stereo not drawn) [GSK1379725] | 0
13 | O=c1cc(N2CCOCC2)nc2n(Cc3cccc(Cl)c3Cl)c3ccccc3n12 [GSK2299009] | 15
14 | COc1ccc(Nc2nccc(N3CCC(NC(=O)C(C)c4ccc(Cl)cc4)CC3)n2)cc1 (stereo not drawn) [GSK1379812] | 8
15 | Nc1ncnc2occ(-c3ccc4c(c3)CCN4C(=O)Cc3cc(F)ccc3F)c12 [GSK2645446] | 0
16 | Cc1c(Cn2c3ccccc3n3c(=O)cc(N4CCOCC4)nc23)cccc1C(F)(F)F [GSK2306394] | 0
17 | COc1ccc(Nc2nccc(N3CCC(NC(=O)c4cc5ccccc5s4)C3)n2)cc1 (stereo not drawn) [GSK1379738] | 0
18 | Cn1cncc1C(=O)NC1CCN(c2ccnc(Nc3ccc(F)cc3)n2)C1 (stereo not drawn) [GSK1379717] | 0

Row | Structure (SMILES) | %Inh [%]
19 | CC(=O)c1cccc(NC(=O)NC2CCN(c3ccnc(Nc4ccc(F)cc4)n3)C2)c1 (stereo not drawn) [GSK1379710] | 0
20 | COc1cccc(C2=C(Nc3cc(Cl)c(O)c(Cl)c3)C(=O)NC2=O)c1 [SB-390767] | 24
21 | COc1cccc(CNC(=O)NC2CCN(c3ccnc(Nc4ccc(F)cc4)n3)C2)c1 (stereo not drawn) [GSK1379723] | 16
22 | Fc1ccc(-c2nn3cccc(F)c3c2-c2ccncc2)cc1 [GW475620] | 16
23 | CSc1ccc(-c2nc3n(c2-c2ccncc2)CCC3)cc1 [SKF-105561] | 0
24 | COc1ccc(CSc2nnc(-c3ccc4nccn4c3)o2)cc1C(F)(F)F | 16
25 | O=C1NC(=O)C(c2ccc(Cl)cc2)=C1Nc1ccc(O)cc1 [SB-340867] | 0
26 | CC(=O)c1c(C)c2cnc(Nc3ccc(N4CCNCC4)cn3)nc2n(C2CCCC2)c1=O | 0
27 | CNCc1ccc2nc(NC(=O)c3ccc(C(C)(C)C)cc3)cn2c1 | 0
28 | CNc1nc(-c2ccc3c(N)n[nH]c3c2)cc(N2C[C@@H](C(=O)Nc3ccccc3)CC[C@H]2C)n1 [GSK2298859] | 0
29 | COC(=O)c1cccc(NC(=O)NC2CCN(c3ccnc(Nc4ccc(OC)cc4)n3)C2)c1 (stereo not drawn) [GSK1379746] | 0
30 | Cc1ccccc1Cn1ccn2c(=O)cc(N3CCOCC3)nc12 [GSK2269905] | 0
31 | Nc1cccc(-c2ccc3c(N)n[nH]c3c2)n1 [GSK2192730] | 0
32 | COc1ccc(CSc2nnc(-c3ccc4c(c3)CCO4)o2)cc1 | 0
33 | COC(=O)C(Cc1ccccc1)NC(=O)NC1CCN(c2ccnc(Nc3ccc(F)cc3)n2)C1 (stereo not drawn) [GSK1379714] | 0
34 | c1ccc(-c2ccnc3[nH]ccc23)cc1 [SB-693578] | 0
35 | Cc1nccc(-c2c(-c3ccc(F)cc3)ncn2CCCN2CCOCC2)n1.Cl [SB-282975] | 0
36 | COc1nccc(-c2c(-c3ccc(F)cc3)ncn2CCCN2CCOCC2)n1 [SB-282852] | 23
